According to PubChem BioAssay:

Experiment: EMT-state selective cytotoxicity in co-culture – imaging, PC-3E GFP, TEM4-18 mCherry, primary screen (AID 1345086);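 also: cells exposed to compound for 72 h before imaging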
Conditions: PC-3E GFP / TEM4-18 mCherry co-culture, imaging cell counts; measured here: epithelial PC-3E GFP cell survival; at 1 µM

SMILES | normalised cell number
C[N+]1(C)C2CC(OC(=O)[C@@H](CO)c3ccccc3)CC1C1OC12 (stereo partly drawn) | 0.85
CC(=O)N1CCCC1C(=O)O (stereo not drawn) | 1.3
COC1=CC(C)[C@@H]2C[C@H]3OC(=O)C[C@H]4C(C)=C(OC)C(=O)C([C@@]34C)[C@@]2(C)C1=O (stereo partly drawn) | 1.31
NC(Cc1ccc(F)cc1)C(=O)O (stereo not drawn) | 0.88
COC(=O)C(N)CS (stereo not drawn) | 1.14

Same assay, conditions: PC-3E GFP / TEM4-18 mCherry co-culture, imaging cell counts; measured here: mesenchymal TEM4-18 mCherry cell survival; at 1 µM

SMILES | normalised cell number
CC(=O)OCC(=O)[C@@]1(O)[C@H](C)CC2C3CCC4=CC(=O)C=C[C@]4(C)[C@@]3(F)[C@@H](O)C[C@@]21C (stereo partly drawn) | 1.74
Nc1ccn(C2O[C@H](CO)[C@@H](O)[C@H]2O)c(=O)n1 (stereo partly drawn) | 1.19
O=C(/C=C/c1ccc(O)c(O)c1)OC(Cc1ccc(O)c(O)c1)C(=O)O (stereo not drawn) | 1.12
C=C(C)[C@H]1CC=C(C(=O)O)CC1 | 0.92
NC(COCc1ccccc1)C(=O)O (stereo not drawn) | 1.04
C/C=C(/C)C(=O)O[C@@H]1[C@H](OC(C)=O)[C@@]2(CO)C(CC1(C)C)C1=CCC3[C@@]4(C)CC[C@H](O[C@@H]5O[C@H](C(=O)O)[C@@H](O[C@@H]6O[C@H](CO)[C@@H](O)[C@H](O)[C@H]6O)[C@H](O)[C@H]5O[C@@H]5O[C@H](CO)[C@@H](O)[C@H](O)[C@H]5O)[C@](C)(CO)C4CC[C@@]3(C)[C@]1(C)C[C@H]2O (stereo partly drawn) | 0.85
C[C@@H]1O[C@@H](OC[C@H]2OC(Oc3c(-c4ccc(OCCO)c(OCCO)c4)oc4cc(OCCO)cc(O)c4c3=O)[C@H](O)[C@@H](O)[C@@H]2O)[C@H](O)[C@H](O)[C@H]1O (stereo partly drawn) | 0.96
CC1(C)C2CC[C@]3(C)C(C(=O)C=C4[C@H]5C[C@@](C)(C(=O)O)CC[C@]5(C)CC[C@]43C)[C@@]2(C)CC[C@@H]1O (stereo partly drawn) | 1.11
